Bioassay records: PubChem, several laboratories
Hits are enriched below; roughly 1.7% of the tested compounds scored in any of these assays.
EBV gp42 inh: EBV gp42 inhibition. Q1HVG2. Fluorescence polarization binding assay, mP read-out. inhibition, % (tested at 21.74 µM). 0.42% of 220,000 active; in the data active = inhibition above about 50%
PABP1 MLLE inh: inhibitors of microRNA-mediated deadenylation, human PABP1 MLLE binding. 0.36% of 360,000 active. inhibition, % at 20 µM. GST-MLLE / FITC-PAM2 fluorescence polarization; in the data active = inhibition above about 35%, passing the limit was not always enough;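 note: plate controls were DMSO wells with GST-MLLE for no effect and wells lacking GST-MLLE protein for full effect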
eIF4H inh: inhibitors of RNA binding by human eIF4H; 0.94% of 290,000 active; Q15056; AID 2012; inhibition, % at 35 µM; eIF4H fluorescence polarization binding assay;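 note: calls also rest on retests at 20 µM and on dose response follow-up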
PABP polyA inh: blocks human PABP binding to poly(A) RNA; calls only at 35 µM; fluorescence polarization; 1% of 290,000 active; P11940;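 note: calls also rest on retests at 20 µM and on dose response follow-up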
eIF4E-4G inh: blocks eIF4E binding to eIF4G; TR-FRET eIF4E-eIF4GI(517-606) binding, 2 h; inhibition, % at 21.7 µM; 0.37% of 220,000 active; AID 782;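 active = inhibition above about 30%, limit read from the data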;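 note: 0% = full FRET control wells and 100% = background wells lacking eIF4GI fragment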
* hit, by the source's call; i = inactive; ? = inconclusive; / = no result given; + = active, no number; [ ] = remark or other dose. Unless noted, the rule behind the calls is not given here.

SMILES	EBV gp42 inh	PABP1 MLLE inh	eIF4H inh	PABP polyA inh	eIF4E-4G inh
c1coc(C2Nc3cccc4cccc(c34)N2)c1	14	/	110*	+	17
COc1ccc(O)c(/C=N/c2sc(C)c(C)c2C#N)c1	-122	2	37	+	0
N#Cc1c(Nc2cccc(F)c2)sc2c(O)cc(=O)[nH]c12	-4	-84	56*	+	3
CC1CCN(C(c2cc3cc4c(cc3[nH]c2=O)OCO4)c2nnnn2CC2CCCO2)CC1 (configuration not stated)	2	-16	0	i	-3
CCn1c(COc2ccccc2C)nnc1SCC(=O)N1CCC(C)CC1	76*	0	13	i	11
COC(=O)CC1=C(C(=O)OC)C(c2cccc(OCC(N)=O)c2)C(C#N)=C(N)O1 (configuration not stated)	30	7	45	i	2
O=C(O)c1ccccc1-c1ccc(/C=c2\sc3nc4cc(Br)cnc4n3c2=O)o1	-121	-125	77*	+	23
Cc1ccc(C(=O)NCCCNCCCN(C)C)cn1	2	-2	68*	+	-16
COc1ccccc1NC(=S)NC(=O)CCc1ccccc1	/	28	-2	i	/
CCOC(=O)c1c(-c2ccc(C)o2)csc1N	0	26	52*	+	3
O=c1[nH]cnc(CN2CCCCC2)c1O	/	13	/	/	/
COc1ccc2c(c1)c(C(O)CN1CCN(Cc3ccc4c(c3)OCO4)CC1)c(C)n2C (configuration not stated)	-16	0	10	i	-3
Cc1cc(C)nc(SCC(=O)NC2=NC(=O)C(C)S2)n1 (configuration not stated)	-14	/	1	i	9
Cc1ccccc1NC(=O)CSc1ccc(-c2ccco2)nn1	-17	16	?	+	10
Cc1ccc(C(=O)N/N=C/c2cn(Cc3ccccc3)c3ccccc23)cn1	-5	1	-8	i	6
N=c1c(C(=O)NCCc2ccccc2)cc2c(=O)n3ccccc3nc2n1Cc1ccco1	/	0	93*	i	/
CC1CCC(C(C)C)C(OC(=O)COC(=O)c2ccc(N)cc2)C1 (configuration not stated)	-7	-16	-13	i	54*
N/C(=N\c1nc(C(F)(F)F)cc(=O)[nH]1)Nc1ccc(Cl)cc1	-24	/	-6	i	1
O=C(CN1CCc2ccccc2C1)NCC(=O)Nc1ccc(F)cc1	1	-3	-7	i	-3
COc1ccc2c3c(ccc2c1)C(=O)/C(=C/O)CC3	/	43*	/	/	/
CN(C(=O)C1Cc2c(-c3ccc(Cl)cc3)ccnc2O1)c1ccccc1 (configuration not stated)	/	11	/	/	/
C=CCN1C(=O)SC(Cc2cccc(OC)c2O)C1=O (configuration not stated)	-12	-11	-10	i	-2
COc1ccc(CCNC(=O)c2ccc3c(c2)S(=O)(=O)N=C2CCCCCN23)cc1OC	/	-30	/	/	/
O=C(NCCO)c1ccc(Cl)c(Cl)c1	-1	10	1	i	-1
Cc1nnc(NC(=O)CSc2nc(C(C)C)nc3ccccc23)s1	-11	37*	-4	i	/
SMILES	EBV gp42 inh	PABP1 MLLE inh	eIF4H inh	PABP polyA inh	eIF4E-4G inh
O=C(Cc1ccc(F)cc1)OCC(=O)N1CCN(S(=O)(=O)c2ccc(Cl)cc2)CC1	/	3	/	/	/
O=S(=O)([N-]c1nc2ccccc2nc1-n1cc[n+](Cc2ccccc2)c1)c1ccc(Br)cc1	-48	-11	-4	i	-5
O=C(Cc1ccccc1)Nc1nnc(-c2ccco2)s1	-27	-6	64	+	-5
CCN1CCN(c2ccc(S(=O)(=O)N3CCOCC3)cc2N)CC1	/	-9	/	/	/
Cc1cc(NC(=O)CCC(=O)N(c2ccccc2)C(C(=O)NC2CCCC2)c2ccccc2F)no1 (configuration not stated)	/	-1	-6	i	/
Cc1cccc(NC(=O)CSc2nc(N)cc(N)n2)c1	-9	-8	1	i	-1
COc1ccccc1CP(=O)(c1ccccc1)c1ccccc1	6	11	+	i	3
COC/C=C/C1=CC2=CC(=O)C(C)(OC(=O)c3cnc4ccccc4n3)C(=O)C2=CN1Cc1ccc(OC)cc1 (configuration not stated)	4	6	50*	i	5
CCCCC1=CC2=CC(=O)C(C)(OC(=O)CC)C(=O)C2=CN1CCCCO (configuration not stated)	4	45*	62	i	-7
CCNC(=S)NC(=NCc1cccnc1)Nc1nc(C)cc(C)n1	/	65*	16	i	/
O=C(O)c1cccc(-n2cccc2/C=C/[N+](=O)[O-])c1	2	25	94*	+	2
COc1ccc(CCNC(=O)CCNC(=O)c2ccc(Br)cc2)cc1OC	-14	15	0	i	37*
O=C(OCC(=O)N1CCOCC1)c1cncc(Br)c1	/	-1	/	/	/
CCOC(=O)c1c(N)sc2c1CCS(=O)(=O)C2	-8	39*	18	i	3
CCN(CC)c1ccc2c(C)c(Cl)c(=O)oc2c1	22	12	20	i	5
COc1ccc(NC(=O)CSc2nc3c(c(-c4cccs4)c2C#N)CN(C)CC3)cc1OC	57*	57	17	i	-4
CCOC(=O)COn1c(=O)c(-c2ccc(F)cc2)[n+]([O-])c2ccccc21	/	-13	-8	i	/
COn1c2c(c3c4nonc4ccc31)CCCC2	3	24	26	+	5
O=C(COc1ncnc2sccc12)N1CCN(C(=O)c2ccco2)CC1	-4	3	66	+	7
CCC(=O)N1CCC1(C)C(=O)Nc1cccc2c1CCCC2 (configuration not stated)	/	-7	/	/	/
CC(=Nc1ccc(O)cc1)c1sc2ccccc2c1O	-3	-32	?	i	9
c1cncc(-c2nnc(-c3cccnc3)nn2)c1	-3	41*	-15	i	-5
O=C(O)c1ccc(Cn2cnc3cccnc32)cc1	/	43*	55	i	/
CCN(CC)S(=O)(=O)c1cccc(NC(=O)COC(=O)c2n[nH]c(=O)c3ccccc23)c1	-8	-23	-1	+	1
Cc1ccc([N+](=O)[O-])cc1-c1ccc(/C=C(\C#N)c2[nH]nc(N)c2C#N)o1	60*	5	57	i	0
O=C1CCCC2=C1C(c1cccs1)Nc1ccc3ncccc3c12 (configuration not stated)	-11	10	-7	i	9
Cc1ccc(NC(=O)C2CCN(S(=O)(=O)c3ccc(C(C)(C)C)cc3)CC2)cc1S(=O)(=O)N1CCOCC1	/	5	/	/	/
O=C(O)Cc1ccc(NC(=O)c2ccc3c(c2)C(=O)N(Cc2ccco2)C3=O)cc1	/	18	100*	+	/
N#Cc1c(-c2ccco2)cc(-c2ccccc2)[nH]c1=O	-9	-104	?	+	10
CCN1C(=O)C(C(=O)c2ccccc2)SC1=S (configuration not stated)	5	38*	20	i	-4
